Out of some 5,500 compounds screened, about 2,000 (36%) were called active. Roughly 18% stayed inconclusive and do not appear here. Rule as the data show it: active = normalized growth mostly below about 0.91 (no sharp cut-off); inconclusive = no clear call, values can overlap the other calls; inactive = mostly above about 0.92. Some of the results follow.
Test: chemical genetic growth profiling, strain panel (AID 1159580);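 also: tested at 20 µM; growth read once vehicle control cultures reached saturation at 30 °C; 1 = growth at the plate median or of vehicle wells; lower values mean less growth of the strain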
Details: S. cerevisiae deletion strains, growth OD

Measured: normalized growth

N[C@@H](C(=O)O)c1ccccc1
inactive: locus YAL013W, strain DEP1, hits give low values 1 | locus YBR229C, strain ROT2, hits give low values 1 | locus YDL101C, strain DUN1, hits give low values 1.01 | locus YDR150W, strain NUM1, hits give low values 0.997 | locus YEL061C, strain CIN8, hits give low values 1 | locus YGR078C, strain PAC10, hits give low values 0.998 | locus YHR030C, strain SLT2, hits give low values 0.927 | locus YHR087W, strain rtc3, hits give low values 0.998 | locus YJR043C, strain POL32, hits give low values 1.01 | locus YJR075W, strain HOC1, hits give low values 0.992 | locus YLR039C, strain RIC1, hits give low values 0.981 | locus YLR058C, strain SHM2 (second series), hits give low values 0.992 | locus YLR085C, strain ARP6, hits give low values 1.04 | locus YLR262C, strain YPT6, hits give low values 0.954 | locus YML094W, strain GIM5, hits give low values 1.03 | locus YMR219W, strain ESC1, hits give low values 1 | locus YMR263W, strain SAP30, hits give low values 0.987 | locus YNL128W, strain TEP1, hits give low values 0.985 | locus YNL153C, strain GIM3, hits give low values 0.999 | locus YNL298W, strain CLA4 (second series), hits give low values 1.02 | locus YNL322C, strain KRE1, hits give low values 1.01 | locus YNR030W, strain Alg12, hits give low values 1.03 | locus YPL055C, strain LGE1, hits give low values 0.996 | locus YPL241C, strain CIN2, hits give low values 1.02 | locus YPR135W, strain CTF4, hits give low values 0.974

From PubChem BioAssay AID1159580 (chemical genetic matrix, 2015)
